Among the data in PubChem BioAssay AID2315 (National Center for Advancing Translational Sciences (NCATS), 2010) are inhibition values, retold here.

Molecules are shown by their SMILES. About 27,000 (9.3%) of roughly 290,000 compounds were called active. The sample holds actives, similar compounds and a random draw of the others, so the mix is not that of the screen. A number with no mark means an inactive call. Cut-off read from the data, not from the text of the source: active = inhibition mostly above about 28% (no sharp cut-off); inactive = mostly below about 43%.

As a reminder, the inhibition is the change of the read-out against control, counted positive when it falls.

The nature of this experiment: A qHTS for Small Molecule Inhibitors of Shiga Toxin. Note: 0% is about no effect. The settings on record: Vero cells, Shiga toxin protein synthesis inhibition reporter; at 38.7 µM, active compounds read high.
With `Cc1ccc(N2CCN(c3ccc(C)cc3)C2c2ccccn2)cc1`, the inhibition was 57.4% (active). Consider `CC1(C)Cc2c(cnn2-c2cccc(F)c2)C(NC(=O)c2cc[n+]([O-])cc2)C1` (stereo not given), for which the inhibition is -5.88%. To `CC(C)OCCCNC(=O)CNC(=O)c1cccs1` belongs -2.7%; to `O=C(Cc1ccc(F)cc1)NC1CCCC1`, -4.53%; to `COc1cccc(/C=C/C(=O)Nc2ccc3c(c2)OCCO3)c1`, 70.9% (active). For `CSc1c(SCc2ccccc2)cnn(Cc2ccccc2)c1=O`, the inhibition was 10.6%. Under `Nc1nnnn1CC(=O)N/N=C/c1ccc(-c2cccc(Cl)c2)o1` stands 14.1%; under `Cc1ccc(NC(=O)CN2CCC(C(N)=O)CC2)cc1[N+](=O)[O-]`, 26%; under `CCc1[nH]nc(C(=O)N2CCCC(CO)(Cc3ccc(F)cc3F)C2)c1C` (stereo not given), -13.8%. On to `CCn1c(CSc2nc(C)cc(C)n2)nnc1SCC(N)=O`, for which the inhibition is -9.49%.

Turning to `CN(C)/C=C(/C(=O)c1ccc(F)cc1)S(=O)(=O)c1ccc(F)cc1`, the inhibition was 58.3%. Turning to `CNc1[nH]ncc1[N+](=O)[O-]`, the inhibition is 120% (active). Under `O=C(OCC#CCSc1nnc(-c2ccncc2)o1)c1sc2ccccc2c1Cl` stands -13.4%; under `COC(=O)c1ccc(OC(=O)c2nn(C)cc2Cl)c(OC)c1`, 8.13%; under `CCN(CC)S(=O)(=O)c1ccc(NC(=O)CN(c2cccc(F)c2)S(C)(=O)=O)cc1`, -12.2%. In the case of `CC(C)(CNC(=O)Cc1ccc(Cl)cc1Cl)N1CCOCC1`, the inhibition is 2.65%. Consider `Cc1cc(/C=C2\SC(=O)N(C)C2=O)c(C)n1-c1cccc(C(=O)O)c1`, for which the inhibition was 3.52%. As for `COc1cc(CN2CCCN(C)CC2)c([N+](=O)[O-])cc1OC`, the inhibition is -4.36%. Under `O=C(O)c1cc(S(=O)(=O)N(Cc2ccccc2)c2ccccc2)ccc1Cl` stands -7.94%. Regarding `Cc1ccc(S(=O)(=O)Nc2nc3ccccc3s2)cc1[N+](=O)[O-]`, the inhibition is -15.3%. In the case of `Cc1ccnc(Nc2nc3ccccc3s2)n1`, the inhibition is 76.8% (active). Take `Cc1ccc(C(=O)/C=C/Nc2ccc(S(=O)(=O)Nc3onc(C)c3C)cc2)cc1`: the inhibition was 67.9% (active). As for `CCN(C(=O)CSc1ncn[nH]1)c1cccc2ccccc12`, the inhibition is 9.31%.

Consider `Cn1c(=NC(=O)c2ccc3c(c2)OCCO3)sc2cc(S(C)(=O)=O)ccc21`, for which the inhibition is 2.16%. For the compound `COC(=O)c1cc(Cl)c(NC(=O)c2ccco2)cc1OC`, the inhibition was 29.6%. For `O=C(NNC(=O)C1C2CCC(C2)C1C(=O)O)c1ccc(Cl)cc1` (stereo not given), the inhibition was 57.3% (active). In the case of `O=C(Nc1cccnc1)c1ccc2c(c1)OCO2`, the inhibition was 33% (active). To `O=C(Nc1ccc(Br)cc1F)C1CC(=O)N(C2CCCCC2)C1` (stereo not given) belongs 0.452%; to `CCn1c2ccccc2c2cc(NC(=O)COC(=O)c3ccccc3Br)ccc21`, -4.15%; to `Cc1ccc(CS(=O)Cc2ccc(C(=O)N3CCOCC3)o2)cc1` (stereo not given), -2.85%.

As for `Cc1c(NC(=O)c2c([N+](=O)[O-])cnn2C)c(=O)n(-c2ccccc2)n1C`, the inhibition is -11.5%. Under `NC(=O)C1=C[C@H](c2csc3ccccc23)C[C@H](OCc2ccc(CO)cc2)O1` stands 24%; under `CCc1ccc(NC(=O)CN2C(=O)COc3ccc(S(=O)(=O)N4CCCC4)cc32)cc1`, -5.17%.

As for `O=C(CN1CCN(S(=O)(=O)c2ccc(F)cc2)CC1)NC1CC1`, the inhibition was -30.6%. Under `COc1ccc(C(=O)C2CCCN(C(=O)c3cc(C)on3)C2)cc1F` (stereo not given) stands -1.62%; under `CNC(=O)C(=O)N/N=C/c1ccccn1`, 35.4%. Under `CC(C(=O)N=Nc1c(O)n(C)c2ccc(Br)cc12)n1cnc2ccccc2c1=O` (stereo not given) stands -6.1%; under `O=C(CCl)NNc1nc(-c2ccccc2)c2cc(Cl)ccc2n1`, -6.68%; under `CCOc1ccc2nc(Cl)c(C3CC(c4ccccc4)=NN3C(=O)c3cccs3)cc2c1` (stereo not given), -5.57%. Take `Oc1ccc(-c2[nH]ncc2-c2nc3ccccc3s2)c(O)c1`: the inhibition is 13.6%.

As to `COc1ccccc1NC(=O)c1ccc(N2CC3CC(C2)c2cccc(=O)n2C3)c(NC(=O)c2cccnc2)c1` (stereo not given), the inhibition was 7.14%. Under `COc1ccccc1N1CCN(C(=O)c2c(-c3c(Cl)cccc3Cl)noc2C)CC1` stands -7.02%; under `Cc1cccc(OCC(=O)Nc2ccc(C(=O)O)cc2NC(=O)COc2cccc(C)c2)c1`, -5.8%; under `O=C(NCCc1ccccc1)c1ccc(NC2=NC3CS(=O)(=O)CC3S2)cc1` (stereo not given), 3.05%. For `O=C(O)c1cccc(N=NN2CCCCCC2)c1`, the inhibition was 139% (active). Under `C=CCN1CN(S(=O)(=O)c2ccc(OC)cc2)c2nc3ccccc3nc21` stands 8.86%; under `CC(C)c1ccc(Nc2nnc(SCC(=O)c3nnc(-c4ccccc4)o3)s2)cc1`, 58.9% (active); under `Nc1ncc(-c2cc3ccccc3oc2=O)s1`, 85% (active). Take `O=C(O)c1cc([N+](=O)[O-])c(Nc2cccc3ccccc23)c([N+](=O)[O-])c1`: the inhibition was 1.25%. As for `COc1cc(/C=N\Nc2ccc([N+](=O)[O-])cn2)ccc1OCC(=O)O`, the inhibition was 31.3%.

For the compound `COc1ccc(-n2nc3c(N4CCC(C(=O)NCc5ccccc5)CC4)nnc(C)c3c2C)cc1`, the inhibition was -7%.

Regarding `O=C(NCCCN1CCOCC1)c1cc(-c2ccc(Cl)cc2)on1`, the inhibition is 23.1%. Under `OC(CNC1CCCC1)COc1ccc(F)cc1` (stereo not given) stands -14%.

For the compound `CC(=O)C1=C(O)C(=O)N(c2ccc(Br)cc2)C1c1ccc([N+](=O)[O-])cc1` (stereo not given), the inhibition is -5.69%. Turning to `COc1cccc(C(=O)NC(=O)Nc2nc(C)cc(C(F)(F)F)n2)c1`, the inhibition was 4.77%.

For `CCCCN(CCCC)CCCNC(=O)CN1C(=O)COc2ccc(S(=O)(=O)N3CCC(C)CC3)cc21`, the inhibition is -6.42%.

As for `CCOc1cc(/C=N/O)ccc1OCc1ccccc1F`, the inhibition is 40.7% (active). `Cn1c(=O)c2c(nc(OCc3cccnc3)n2Cc2ccccc2)n(C)c1=O`: the inhibition was 39.2% (active). Turning to `CCOc1ccc(-n2c(SCC(=O)Nc3cc(C(=O)O)ccc3Cl)nc3ccccc3c2=O)cc1`, the inhibition was 3.55%. `CN(Cc1ccccc1)CC(O)COc1ccc(CNCc2cc3ccccc3s2)cc1` (stereo not given): the inhibition was -3.31%. On to `CC1CCCC(C)N1C(=O)CSc1nnnn1C1CCCC1` (stereo not given), for which the inhibition was 53.7% (active). Consider `Cc1ccc(-c2noc(-c3ccccc3C(=O)NCC3CCCO3)n2)cc1` (stereo not given), for which the inhibition is 48.4% (active). For the compound `O=C(O)Cn1c(Cc2ccccc2)nc2ccccc21`, the inhibition is -5.35%. `COc1cc2c(cc1OC)CN(C(=O)c1cc(S(=O)(=O)N3CCCCC3)ccc1Cl)CC2`: the inhibition was 2%. In the case of `O=C(Nc1ccc(F)cc1)C(=O)c1cn(CC(=O)N2CCOCC2)c2ccccc12`, the inhibition was 15.3%.

On to `CCCc1cc(=O)[nH]c(SCC(=O)c2cc(C)n(CCC)c2C)n1`, for which the inhibition was -17.8%. On to `COc1ccc(N2CCN(C(=O)/C(C#N)=C/c3ccccc3)CC2)cc1`, for which the inhibition is 33.9%. With `COc1ccc(/C=N/NC(=O)c2cccc(C(F)(F)F)c2)cc1`, the inhibition is 17.5%. Regarding `CC(C)C(=O)Nc1cccc(C(=O)Nc2ccc3c(c2)OCO3)c1`, the inhibition was 143% (active).

For `Cc1cccc(N=C2NC(=O)/C(=C/c3cn(C)c4ccccc34)S2)c1`, the inhibition is -7.28%. With `CCC(C)(C)c1ccc(Oc2ccc(NC(=O)COC(=O)C3=COCCO3)cc2)cc1`, the inhibition was 23.6%. For `Cc1cc(=O)[nH]c(N/N=C/c2c(C)nn(-c3ccccc3Cl)c2Cl)n1`, the inhibition was 47%. In the case of `Cc1ccc2c(c1)N(S(=O)(=O)c1cc(-c3cc(C)no3)ccc1C)CCO2`, the inhibition is 18.2%. Under `O=S(=O)(c1cccc(Cn2nnc(-c3ccc(F)cc3)n2)c1)N1CCOCC1` stands -6.53%; under `O=C(N/N=C/c1ccccc1O)/C(=C/c1ccccc1)CCO`, 51.6% (active); under `COc1ccccc1NC(=O)C1CCCN(c2cc(C)nc3ncnn23)C1` (stereo not given), 2.25%. `NS(=O)(=O)c1ccc(CCNC(=O)c2ccc(Cl)cc2[N+](=O)[O-])cc1`: the inhibition was 12.8%. As to `COc1cc(/C=N/Nc2nn3cnnc3c3ccccc23)cc(OC)c1OC`, the inhibition was 18.6%. As for `N#CCC(=O)N/N=C/c1cn(Cc2ccc3ccccc3c2)c2ccccc12`, the inhibition was -10.8%. Under `O=C(N/N=C/c1ccc([N+](=O)[O-])cc1)C(=O)N1CCCC1` stands 19%; under `COc1ccc(N2CCN(C(C)=C3C(=O)c4ccccc4C3=O)CC2)cc1`, 66.2% (active). Take `COc1ccccc1OCCOc1ccc(/C=C2\C(=N)N3N=C(C)SC3=NC2=O)cc1`: the inhibition was 2.39%. On to `CSc1nsc(SCC(=O)Nc2cc(C(=O)O)ccc2C)n1`, for which the inhibition is -7.57%. On to `CCOc1ccc(N=Cc2c(O)n(-c3cccc(C)n3)c(=O)c3ccccc23)cc1`, for which the inhibition is -15.9%. In the case of `CCC(=O)Nc1ccc(C(=O)NNC(=O)c2ccc(Cl)cc2)cc1`, the inhibition was 21.7%. For `CC(=O)N(c1ccc2oc(=O)sc2c1)S(=O)(=O)c1ccc(C)cc1`, the inhibition is -13.9%. With `Cc1ccc(-c2cn3cc([N+](=O)[O-])ccc3n2)cc1`, the inhibition was 190% (active). With `CC1=C(C(N)=O)C(c2ccc(F)cc2)n2nc(CCCO)nc2N1` (stereo not given), the inhibition was -5.77%. To `O=C(CCS(=O)(=O)c1ccccc1)NC1CCCC1` belongs 55.4% (active); to `Cc1ccccc1C(=O)Nc1ccc(N2CCCCCC2)cc1`, 36.6%; to `CCc1ccccc1NC(=O)c1ccc2c(c1)CCN2S(C)(=O)=O`, 21.4%. To `CCCCC(C(=O)NC(C)(C)C)N(Cc1ccccc1)C(=O)c1snc(C(N)=O)c1N` (stereo not given) belongs -1.85%; to `CC(C)CNC(=S)NC(=O)c1ccc(Cl)cc1`, 90.8% (active). Under `COc1ccc(C(=O)Nc2ccc(NC(=O)C(C)C)nc2)cc1` stands 22.3%.

As for `CCc1ccc(-c2nnn(Cc3nn[nH]n3)n2)cc1`, the inhibition is -3.04%.
